# From PubChem
# Pf Dd2 growth – blocks in vitro growth of P. falciparum Dd2 | P. falciparum Dd2 growth, SYBR Green, 72 h | AID 1347417 | Potency, µM (doses to about 28.9 µM), actives largely listed as inhibitors | actives 4.3% (n = 120,000); active = well fitted inhibition curve with a large enough effect; also: nearly all actives have a fitted effect of over 65% in size
#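 Infected erythrocytes (Dd2, 0.3% parasitemia, 2.5% hematocrit final) are added to compound in RPMI-1640/Albumax II medium, grown 72 h at 37C in low oxygen, then lysed with saponin/Triton-X containing SYBR Green and read by fluorescence.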
# Hits are given with their value; 0 = inactive; [ ] = remark or other dose. Only a selection was taken, and hits are over-represented in it overall.
SMILES,Pf Dd2 growth
CCCc1ccc2oc(C(=O)NCCc3nncn3CC)c(C)c2c1,0
COC(=O)CNC(=O)C1CCN(S(=O)(=O)c2cccc3nsnc23)CC1,0
COc1ccc(OC)c(NC(=O)c2cnc(N3CCCCC3)c3ccccc23)c1,0
COC(=O)CC1CCN(C(=O)CC[C@H]2NC(=O)c3ccccc3NC2=O)CC1,0
Cc1cc(C(=O)N2CCC3(CC2)Nc2ccccc2NC3=O)c2ccccc2n1,0
Cc1cccc(NC(=O)C2CCN(S(=O)(=O)c3c(C)noc3/C=C/c3ccco3)CC2)c1C,0
COc1ccc(C(CNC(=O)COc2ccc(Cl)c(C)c2)N2CCOCC2)cc1 (configuration not stated),3.5µM
COc1ccc(-n2ccnc2-c2cc3n(n2)CCCNC3)c(OC)c1,0
Cc1cccc(CSc2nc(=O)c3c(n2C)NC(=O)CC3c2cccc(O)c2)c1 (configuration not stated),0
COc1cccc(-c2noc(CC3CCN(C(=O)c4ccc(C)cc4C)CC3)n2)c1,0
CCn1nccc1C(=O)N1C[C@@H](COC)[C@H](c2nc(C)no2)C1,0
O=C(NCc1ccccc1)[C@@H]1Cc2nc[nH]c2CN1Cc1ccc(Cl)cc1,0
CSc1ccccc1OCc1cc(C(=O)NCCN2CCCCC2CO)no1 (configuration not stated),11µM
CCOc1cccc(CNC(=O)C2CCCCC(=O)N2C)c1 (configuration not stated),0
COc1ccc(NC(=O)CCC2CCCN(C(=O)c3csc(C(C)=O)c3)C2)cc1Cl (configuration not stated),0
CO[C@H]1C(=O)N(C2CCN(C(=O)NCc3ccccc3)CC2)[C@H]1c1ccncc1,0
Cc1ccc(-c2cc3c(ccn3C)c(C(=O)NCc3cccnc3)n2)cn1,0
CCCn1cc(S(=O)(=O)c2ccc(OC)cc2)c(=O)c2cc(F)c(N3CCCCCC3)cc21,11.2µM
O=C(C[C@H]1NC(=O)c2ccccc2NC1=O)NCCc1c[nH]c2ccc(F)cc12,0
COc1cccc(C2CC(=O)Nc3cc4c(cc32)OCO4)c1OC(C)C (configuration not stated),0
CN(Cc1ccc2nsnc2c1)C(=O)c1ccc(N2CCCC2=O)cc1,0
Cc1ccc(C(=O)N2CCC3(CC2)NC(=O)N(c2ccccc2)N3)cc1C,0
COc1ccc(CC(=O)NCC(c2cccs2)S(=O)(=O)c2ccc(F)c(C)c2)cc1 (configuration not stated),0
CCOc1ccc(N2CC(c3nc4ccccc4n3CC(C)C)CC2=O)cc1 (configuration not stated),0
CN1CCCCC(CC(=O)NCc2ccccc2)C1=O (configuration not stated),0
SMILES,Pf Dd2 growth
CCOC(=O)c1ccc(NC(=O)C2CCCN(c3ncnc4onc(-c5ccc(F)cc5)c34)C2)cc1 (configuration not stated),8.9µM
O=C(COc1ccccc1)NC[C@H]1O[C@H](Cc2cc(-c3ccccc3)on2)CC[C@@H]1O,0
CCCn1c(C)cnc1CC1CCN(C(=O)NCCc2ccccc2)CC1,0
COc1ccc(CNCC2(COc3cccnc3)C[C@@H](O)[C@@H](O)C2)cc1 (some centres not stated),0
CCC(=O)N1CCc2cc(S(=O)(=O)CCC(=O)N3CCN(c4cccc(Cl)c4)CC3)ccc21,0
CN(CC1CCOC1)S(=O)(=O)c1cccc(Cl)c1 (configuration not stated),0[5.79 µM]
O=C(NC1CCCCC1)c1cc(Nc2ccccc2)nc2ccccc12,0
Cn1c(CO[C@H]2CN(C(=O)c3ccccc3)C[C@H]2F)nc2ccccc21,0
c1ccc2c(c1)CCN2c1nccnc1OC1CCNC1 (configuration not stated),7.9µM
CC1(COc2ccc(-c3nc(COc4ccccc4)no3)cn2)CCCNC1 (configuration not stated),0
COc1ccc2c(c1)c(CN1CCC3(CC1)CC(O)CCO3)cn2C (configuration not stated),0
O[C@@H]1CCN(Cc2nc(C3(O)CCN(Cc4ccccc4C(F)(F)F)CC3)cs2)C1,0
OC1(c2csc(CN3CCc4ccccc4C3)n2)CCN(CC2CCCCC2)CC1,3.2µM
Cc1nn(Cc2ccccc2)c(C)c1[C@@H]1C=C[C@@H](NS(=O)(=O)c2cccs2)C1,13µM
O=C(Cc1c[nH]c2ccccc12)N1CCN(C(=O)N2CC3CC(C2)[C@H]2CCCC(=O)N2C3)CC1 (some centres not stated),0
CC(=O)c1cc(CN(CCc2ccccc2)CC2CCCN(C)C2)cs1 (configuration not stated),12.6µM
COc1cc(-c2nc3ncccn3c2Nc2ccc(C)cc2C)ccc1O,13µM
O=C(/C=C/c1ccc(Cl)cc1)N1CCC(c2nc3ccccc3o2)CC1,0
CS(=O)(=O)Nc1ccc(F)c(NC(=O)NCC2(O)CCCNC2)c1 (configuration not stated),0
COc1cc(C(=O)N2CCC3(CC2)CC(=O)N(C)C3)ccn1,0
CC(C)CCNC(=O)c1cc(-c2ccc(Br)s2)nc2ccccc12,0
COc1cccc(CN2CCCC(Cc3ncc(C)n3Cc3ccccc3)C2)c1 (configuration not stated),0
COc1cc(NC(=O)CCN2CCN(CCO)CC2)cc(OC)c1,0
CNC(=O)[C@@H]1CN(C(=O)c2ocnc2C)C[C@H]1COC,0
O=C(Nc1ccc2ncnc(N3CCCCC3)c2c1)c1c(F)cccc1Cl,0
SMILES,Pf Dd2 growth
CCn1ncc(CN(C)C(=O)c2cc(COc3ccccc3)[nH]n2)c1C,0
COCCNC(=O)C(NC(=O)c1cccc(OC)c1)C1CCN(C(=O)c2ccc(C)cc2)CC1 (configuration not stated),0
CNC(=O)CCC[C@H]1NC[C@@H]2CC1CN(Cc1ccccc1)C2,0
O=C(c1ccccc1F)N1CCn2c(nnc2-c2ccccc2)C1,0
CC(C)CC1=NC2(CCN(C(=O)c3cccc(N(C)C)c3)CC2)C(=O)N1,0
CCCn1c(C)cnc1CC1CCN(S(=O)(=O)c2ccc3c(c2)CCC3)C1 (configuration not stated),1µM
CCN(CC)c1ccc2cc(-c3nnc(Nc4ccc(C)cc4)s3)c(=O)oc2c1,0
O=C(Cn1c(-c2cccs2)cc2ccccc21)NCCCN1CCN(c2cccc(Cl)c2)CC1,11.2µM
COc1ccc(CN2CCOC[C@H](Oc3ccccc3)C2)cc1,7.1µM
Cc1oc(-c2ccc(Cl)cc2)nc1CN1CCC(C(=O)NCCCN2CCN(c3cccc(Cl)c3)CC2)CC1,0
Cc1nc(N2CCC(NC(=O)c3cc4ccccc4[nH]3)CC2)cc(C(F)(F)F)n1,2µM
Cc1ccccc1C(=O)Nc1nnc(S(=O)(=O)N2c3ccccc3CC2C)s1 (configuration not stated),0
CC1(C)[C@H](Cc2cc(CO)on2)C[C@@H]1NS(=O)(=O)c1ccccc1,0
O=C(c1cnccn1)N1CCC(c2noc(C3CC3)n2)C1 (configuration not stated),0[5.79 µM]
Cc1cc(C)cc(NC(=O)N2CCC(CN3CCOCC3)CC2)c1,0
COc1cc(OC)cc(C(=O)N2CCC3(CC2)N=C(c2ccccc2)NO3)c1,0
CCCCNCc1ccc(OCC(O)CN2CCSCC2)c(OC)c1 (configuration not stated),0
COc1ccc2nc(C[C@@H]3C[C@@H](C(C)C)[C@H](CN4C(=O)C(C)=C(C)C4=O)C=C3C)[nH]c2c1,0
